About 83,000 compounds went through this panel and 20% of them were active in at least one assay; those are over-represented in the sample as a whole.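 Assay: single dose, 48 h. Readout: percent growth (0 = no net growth; negative = cell death). Active: <10.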 Unmarked numbers belong to inactive results. Activity calls are given as the source filed them.
Legend:
Assay in all cases: NCI-60 one-dose screen, 48 h (100 = growth as untreated, 0 = no growth, -100 = all killed)
Settings in all cases: 10 µM unless noted
[1] = system: SR leukemia
[2] = system: RPMI-8226 leukemia
[3] = system: OVCAR-8 ovarian
[4] = system: OVCAR-5 ovarian
[5] = system: OVCAR-4 ovarian
[6] = system: SK-OV-3 ovarian
[7] = system: IGROV1 ovarian
[8] = system: OVCAR-3 ovarian
[9] = system: HS 578T breast
[10] = system: NCI/ADR-RES ovarian
[11] = system: T-47D breast
[12] = system: BT-549 breast
[13] = system: MDA-MB-435 melanoma
[14] = system: SW-620 colon
[15] = system: HCT-116 colon
[16] = system: HCC-2998 colon
[17] = system: KM12 colon
[18] = system: MCF7 breast

SMILES | growth [1] | growth [2] | growth [3] | growth [4] | growth [5] | growth [6] | growth [7] | growth [8] | growth [9] | growth [10] | growth [11] | growth [12] | growth [13] | growth [14] | growth [15] | growth [16] | growth [17] | growth [18]
CCOC(=O)/C=C1/SC(=Nc2ccc(C#N)cc2)N(Cc2ccco2)C1=O | 0.973% (active) | -33.8% (active) | 54.2% | 37.4% | 51.2% | 91.7% | 26.3% | 17.9% | 65.4% | 40.9% | 12.1% | 44.8% | 50.5% | 12% | -61.6% (active) | 64.7% | 60.9% | 
COc1cnc2c(c1)C(=O)c1c-2n(CCCN2CCOCC2)c(=O)c2cc(F)ccc12 | 1.17% (active) | -19.2% (active) | 0.87% (active) | -13.2% (active) | 15.7% | -25.1% (active) | 12.2% | -29.9% (active) | 12.5% | 4.01% (active) | -16% (active) | 13.3% | -14.2% (active) | 6.66% (active) |  | 13.2% | -14.4% (active) | 1.93% (active)
COc1cc(/C=C/C(=O)c2c(C)n([O-])c3ccc(Cl)cc3[n+]2=O)cc(OC)c1OC | 11.8% | 72.6% | 50.8% | 98.2% | 71% | 104% | -62.2% (active) | 102% | 70.5% | 73.5% | 58.6% | 53.8% | 84.1% | 82.2% |  | 106% | 96.2% | 42.2%
C[C@H]1O[C@@H](O[C@H]2[C@@H](O)C[C@H](O[C@H]3[C@@H](O)C[C@H](O[C@H]4CC[C@]5(C)C6CC[C@]7(C)[C@@H](C8=CC(=O)OC8)CC[C@]7(O)C6CC[C@@H]5C4)O[C@@H]3C)O[C@@H]2C)C[C@H](O)[C@@H]1O (some centres not stated) | -32.7% (active) | -18.8% (active) | -79.1% (active) | -100% (active) | -51.4% (active) | -92.5% (active) | -38.8% (active) | -100% (active) | -1.73% (active) | -79.2% (active) | -44.5% (active) | -92.5% (active) | -100% (active) | -100% (active) |  | -90.8% (active) | -100% (active) | -41.2% (active)
COc1ccc(Cl)cc1Nc1nc(C(F)(F)F)ccc1C(=O)N/N=C/c1c(Cl)cccc1Cl | 22% | 40.1% | 55.2% | 75.3% | 39% | 49.7% | 29.6% | -2.74% (active) | 54.3% | 49.9% | 42.2% |  | 62.7% | 36.9% | 51.4% | 63.5% | 52.7% | 185%
O=C(NC1CCCCC1)c1ccc(Nc2ncnc3c2cnn3-c2ccccc2)cc1 | 67.5% | 89.5% | 21.6% | 80.3% | 30.3% | 54% | 71.1% | 87.4% | 0.218% (active) | 74.2% | 76.8% | 59.8% | 81.2% | 72.9% |  |  | 88.5% | 82.8%
CCN(CC)CCSc1ncnc2c1cnn2-c1ccc(S(N)(=O)=O)cc1 | 57% | 98.2% | 83.5% | 112% | 106% | 108% | 96.5% | 84.4% | 103% | 85.2% | 102% | 100% | 76.2% | 73.5% | 70.6% | 97.8% | 106% | 
Cc1ccc(C2=NNC(c3sc(Cl)nc3Cl)C2)cc1 (configuration not stated) | 3.24% (active) | 97.9% | 100% | 116% | 84.7% | 88.4% | 80.6% | 101% | 116% | 94.5% | 56.1% | 98% | 104% | 72.1% |  | 92.8% | 99.5% | 
CCSc1nc(-c2cccs2)n2nc(-c3ccco3)cc2n1 | 92.7% | 53.9% | 99.8% | 97.3% | 68.9% | 106% | 87.5% | 112% | 108% | 103% | 43.1% | 113% | 111% | 102% | 94.8% | 105% | 82.5% | 
NC(=N\N=C/Cc1ccccc1)/C(N)=N\N=C\Cc1ccccc1 | 81.5% | 101% | 107% | 98.8% | 100% | 113% | 119% | 110% | 105% | 103% | 91.7% | 104% | 107% | 104% | 108% |  | 104% | 
Cc1cc2c(cc1C)[n+](Cc1ccc3ccccc3n1)cn2Cc1ccc2ccccc2n1 | -20.2% (active) | -30.7% (active) | 6.48% (active) | 23.6% | 8.38% (active) | 0.95% (active) | -4.22% (active) | 3.63% (active) | 27.3% | 96.4% | -1.32% (active) | -45.9% (active) | -24.5% (active) | 9.34% (active) |  | 3.84% (active) | -7.23% (active) | 7.12% (active)
COc1ccc([N+](=O)[O-])c(S(=O)(=O)c2ccc(Cl)cc2)n1 | -16% (active) | 34.9% | 71.7% | 77.1% | 68.7% | 97.2% | 97.1% | 36.6% | 97.9% | 81.3% | 65.2% |  | 40.9% | 14.4% | 20.9% | 104% | 97.7% | 18.1%
Fc1ccccc1C1c2ccccc2-c2nccn21 (configuration not stated) | 78.1% | 80.3% | 95.8% | 96.3% | 90% | 109% | 79.6% | 96.7% | 98.8% | 93.5% | 91.3% | 106% | 108% | 107% |  | 103% | 93.8% | 101%
N#Cc1c(-c2ccccc2)cc(-c2ccccc2)n(CCC(=O)O)c1=O | 19.8% | 50.3% | 50.3% | 94.2% | 90.8% | 92% | 50.2% | 14.8% | 58.2% | 33.7% | 44.1% | 27.2% | -9.89% (active) | 37.3% | 40% | 74.3% | 34.5% | 
CC[C@H]1CN2CCc3cc(OC)c(OC)cc3C2C[C@@H]1CC1NCCc2cc(OC)c(OC)cc21 (some centres not stated) | -9.39% (active) | -41% (active) | -20.6% (active) | -12% (active) | -9.56% (active) | -1.2% (active) | -22.9% (active) | -30.9% (active) | -12% (active) | -9.95% (active) | -15.1% (active) |  | -71.2% (active) | -20.3% (active) | -22.9% (active) | -47.8% (active) | -37.2% (active) | -2.18% (active)
COc1cccc(/C=N/Nc2nc3ccccc3s2)c1OC | 45.9% | 74.8% | 76.5% | 97.7% | 92.2% | 78.5% | 81.9% | 98.3% | 97.9% | 91.7% | 67.5% | 78.5% | 91.5% | 96.7% |  |  | 70.5% | 63.2%
Cc1cc(Br)c(C)cc1Br | 83.7% | 103% | 101% | 103% | 103% | 92.7% | 137% | 103% | 105% | 112% | 92.5% | 99.9% | 99.8% | 108% | 99.1% | 115% | 103% | 
CCCCCCC(CC#N)(CCC)CCCC (configuration not stated) | 103% | 103% | 105% | 97.8% | 114% | 113% | 101% | 119% | 95.3% | 109% | 112% | 120% | 103% | 107% | 104% | 110% | 111% | 
